# Among all 6,200 compounds or so, about 2,900 (47%) were called active. The set was probably picked from earlier hits. The list shows a part of the results. Values without a mark were called inactive. No stated cut-off is given here; in the data, active means inhibition above about 50%; inactive means the rest.
# Experiment: Mycobacterium tuberculosis growth inhibition, primary screen (AID 1259343)
# Details: inhibition: at 10 µM, active compounds read high; outcome: 10 uM
row,Structure (SMILES),inhibition
1,CC(C)(C)c1ncc(CNc2ccc(OCC(F)(F)F)nc2)s1,76.1% (active)
2,COc1ccc(CC(N)c2csc(Nc3nncc4ccccc34)n2)cc1 (configuration not stated),91.7% (active)
3,CS(=O)(=O)Nc1c(Cl)c(Cl)c(Cl)c(Cl)c1Cl,84% (active)
4,O=C(Cc1cc(-c2cc3ccccc3o2)on1)N1CCCc2ccccc21,66.9% (active)
5,Fc1cccc(CSc2ncnc3c2nnn3Cc2ccccc2F)c1,29.2%
6,Cc1ccc(C)c(N=Nc2c(C)[nH]c3ccccc23)c1,81.8% (active)
7,C=CCn1c(SCCC#N)nc2sc3c(c2c1=O)CCCC3,80.7% (active)
8,FC(F)(F)c1ccc(N2CCN(C(=S)NC3CC3)CC2)nc1,-12.1%
9,CC(NC(=O)c1cc(Cl)ccc1F)c1ccc(Cl)s1 (configuration not stated),41.4%
10,Cc1nnc(N2C(=O)C(=O)C(=C(O)c3ccc(OC(C)C)cc3)C2c2ccc([N+](=O)[O-])cc2)s1 (configuration not stated),35.4%
11,O=S(=O)(Nc1ccc(F)cc1F)c1cccc(F)c1,-36.4%
12,CNc1nc(C)c(C(=O)c2ccc(C)cc2)s1,86.1% (active)
13,CCc1cc(=O)[nH]c(-n2nc(C)cc2NC(=O)c2cccs2)n1,-29.6%
14,CCN(CC)CCN1CCN(c2ccnc3c(-c4cc(C(F)(F)F)cc(C(F)(F)F)c4)cnn23)CC1,37.6%
15,C=CS(=O)(=O)Oc1ccccc1,78.9% (active)
16,O=C(NCC1Cc2ccccc2O1)c1ccc(Cl)s1 (configuration not stated),53.1% (active)
17,COc1ccc(-c2ccc(C(=O)NS(C)(=O)=O)c(F)c2)c(F)c1,55.6% (active)
18,N#Cc1cccc(CSc2n[nH]c(=O)n2C2CC2)c1,3.74%
19,OCCn1c(CSc2nc3ccccc3o2)nc2ccc(Cl)cc21,-42.1%
20,Fc1cccc(-c2cnnc(N[C@@H]3C[C@H]3c3ccccc3)n2)c1,19.2%
21,CCCN1C(=O)C(=Cc2ccc(OC)cc2OC)SC1=S,2.79%
22,CN[C@H](CC(C)C)C(=O)N[C@H]1C(=O)N[C@@H](CC(N)=O)C(=O)N[C@H]2C(=O)N[C@H]3C(=O)N[C@H](C(=O)N[C@H](C(=O)O)c4cc(O)cc(O)c4-c4cc3ccc4O)[C@H](O)c3ccc(c(Cl)c3)Oc3cc2cc(c3O[C@@H]2O[C@H](CO)[C@@H](O)[C@H](O)[C@H]2O[C@H]2C[C@](C)(N)[C@H](O)[C@H](C)O2)Oc2ccc(cc2Cl)[C@H]1O,49.3%
23,CNC(=O)c1ccc(N2CC=C(c3ccc(O)cc3)CC2)nn1,91.4% (active)
24,CN(C)C(CNC(=O)c1ccc(C(F)(F)F)cc1)c1c(F)cccc1Cl (configuration not stated),8.7%
25,Cn1c(=O)cc2c3c(cccc31)C(=O)c1ccccc1-2,11.1%
26,Fc1ccccc1Cc1noc(CN2CCN(c3nc4ccccc4s3)CC2)n1,60.6% (active)

row,Structure (SMILES),inhibition
1,Cc1ccccc1-c1nnn(Cc2cc(=O)n3c(C)cccc3n2)n1,32.9%
2,CN(C)c1c(Cl)cccc1NC(=O)NCc1ccoc1,40.8%
3,Cc1ccc(-c2nnn(CC(=O)N3CCCCCC3)n2)cc1,15.3%
4,CC(=O)N1CCC(NS(=O)(=O)c2ccc3c(c2)CCCC3)CC1,86.8% (active)
5,Cn1c(=NN=Cc2ccccc2C(F)(F)F)sc2ccccc21,-39.7%
6,CCN(CC)C(=S)S,92.6% (active)
7,Cc1cccc(-c2nc3c(NCc4cccc(N(C)C)c4)nccc3[nH]2)c1,76.8% (active)
8,Cc1c(Cl)c(=O)oc2cc(O)ccc12,-23%
9,CCCCCCNC(=O)n1cc(F)c(=O)[nH]c1=O,97% (active)
10,COc1ccc(CC(=O)N2CCC(c3nc(-c4ccc(F)c(F)c4)no3)CC2)cc1,51.3% (active)
11,O=[N+]([O-])c1ccc(C=NN(c2ccccc2)c2ccccc2)o1,47.1%
12,O=C(Nc1ccc(-c2ccco2)cc1)C1CCCN(Cc2cccc3c2OCO3)C1 (configuration not stated),85% (active)
13,Clc1ccc(N=C2SCC3CCCCN23)cc1 (configuration not stated),-1.03%
14,COc1cccc(Nc2nc(C(N)Cc3ccc(F)cc3)cs2)n1 (configuration not stated),86.6% (active)
15,c1ccc(-c2ccc(C(c3ccccc3)n3ccnc3)cc2)cc1 (configuration not stated),79.7% (active)
16,Oc1c(C(c2ccc(F)cc2)N2CCOCC2)ccc2cccnc12 (configuration not stated),82.2% (active)
17,COc1ccc(NC(=O)c2csc(C)n2)cc1Cl,-17.7%
18,COc1ccc(-c2nnn(CC(=O)Nc3ccc(C)c(F)c3)n2)cc1OC,86.6% (active)
19,COCCn1c(O)c(C=NNC(=O)c2cc(Cl)ccc2O)c(=O)[nH]c1=S,45.1%
20,O=c1[nH]c(=O)n(CCC2=CCCCC2)c(O)c1C=C1C=CC=N1,89.4% (active)
21,O=C(Nc1ccc(C(=O)O)c(O)c1)c1cc(Cl)cc(Cl)c1,25.6%
22,Nc1ncc(CN2CCCC(C(=O)Nc3ccc(-c4ccco4)cc3)C2)cn1 (configuration not stated),inactive
23,COc1cccc(CC(=O)Nc2ccc3c(c2)CCC3)c1,-43.3%
24,CCCCn1c(O)c(C=Nc2ccc(CC)cc2)c(C)c(C#N)c1=O,24.8%
25,CC(NCc1ccc(C(C)(C)C)cc1)c1ccc(S(C)(=O)=O)cc1 (configuration not stated),59.5% (active)
26,O=[N+]([O-])c1ccc(Cl)c(S(=O)(=O)Nc2ccc(F)cc2Cl)c1,78.2% (active)

# Source: PubChem BioAssay AID1259343 (VanderVen Lab, College of Veterinary Medicine, Cornell …, 2017)
